The source made the active and inactive calls. No rule for the calls is given here.

The target in one assay is Lysosomal alpha-glucosidase (Homo sapiens) (UniProt P10253). The experiment in a line: Direct Measure of the Activation of Acid alpha-Glucosidase Catalytic Rate. The conditions noted are these: purified enzyme, 4MU-alpha-Glc conversion, LC-MS; at 37.5 µM; stronger effect = higher value. The source says: NIH Chemical Genomics Center [NCGC] NIH Molecular Libraries Probe Production centers Network [MLPCN] MLPCN Grant: 1R03MH084841-01 Assay Submitter (PI): Wei Zheng NCGC Assay Overview: Alpha-glucosidase is responsible for hydrolysis of terminal, non-reducing 1,4-linked alpha-D-glucose residues with release of alpha-D-glucose. It is a lysosomal hydrolase that is required for the degradation of a small percentage (1-3%) of cellular glycogen in human. Deficiency of this enzyme results in glycogen-storage disease type II (GSDII), also referred to as Pompe disease, an autosomal recessive disorder. Structurally normal glycogen is accumulated in lysosomes and cytoplasm in affected patients, primarily in muscle tissues. Excessive glycogen storage within lysosomes may interrupt normal functioning of other organelles and leads to cellular injury. In turn, this leads to enlargement and dysfunction of the entire organ involved (eg, cardiomyopathy and muscle weakness). It has reported that the improper folding and trafficking of alpha-glucosidase resulting from the genetic mutations may account for a significant number of Pompe patients. […]
The catalysis rate of the 4MU-alpha-Gluc substrate by acid alpha-glucosidase was measured using LC-MS. […] (5) Add 50 ul stop solution (1M NaOH and 1M Glycine mixture, pH 10) (6) Run LC-MS and integrate peaks to quantitate amount of product
In the case of `CCCN1CNc2c(c(=O)[nH]c(=S)n2CCc2ccc(OC)c(OC)c2)C1`, the substrate conversion was 28% (active).

Still in this assay, the particulars now being: purified enzyme, 4MU-alpha-Glc conversion, LC-MS; conversion; at 5 µM; stronger effect = higher value.
Compound `CCCN1CNc2c(c(=O)[nH]c(=S)n2CCc2ccc(OC)c(OC)c2)C1` showed a substrate conversion of 20%.

Values taken from PubChem BioAssay AID2293 (National Center for Advancing Translational Sciences (NCATS), 2010).
